Each structure is given as a SMILES string. Hit rate of the full screen: of about 2,700 compounds, about 160 (5.9%) showed an effect of 50% or more. Shown is part of a subset that was picked to be rich in strong results.

The assay addresses Nonstructural protein 3 (Zika virus) (UniProt A0A024AXB9).
Where [1] appears, read: PRVABC59, Concentration 50.0 uM, Number of replicates 1.0.

Nonstructural protein 3 (Zika virus), sequence (A0A024AXB9 as listed by the source): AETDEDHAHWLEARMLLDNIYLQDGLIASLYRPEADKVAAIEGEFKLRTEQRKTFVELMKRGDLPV

By inhibition is commonly meant the relative decrease from the control value, in per cent. Higher therefore signals strong suppression. `O=C(/C=C/c1ccc(N2CCNCC2)cc1)C(=O)N1CCOCC1` displayed an inhibition (PRVABC59, Concentration 49.5 uM, Number of replicates 2.0, Standard deviation 0.677594356674037 %) of 0.889%; an inhibition (PRVABC59, Concentration 99.01 uM, Number of replicates 2.0, Standard deviation 0.8893426734771035 %) of 5.61%; an inhibition (PRVABC59, Concentration 198.0 uM, Number of replicates 2.0, Standard deviation 1.259902148857129 %) of 13.4%.
As to `CN(C)c1ccc(/C=C/C(=O)C(=O)N2CCOCC2)cc1`, the inhibition runs as follows: (PRVABC59, Concentration 49.5 uM, Number of replicates 2.0, Standard deviation 0.8258165831779674 %) 41.6%; (PRVABC59, Concentration 99.01 uM, Number of replicates 2.0, Standard deviation 0.46055378654400303 %) 57.5%; (PRVABC59, Concentration 198.0 uM, Number of replicates 2.0, Standard deviation 1.0005081895850734 %) 76.2%.
For the compound `NCc1ccc(/C=C/C(=O)C(=O)N2CCOCC2)cc1`, the inhibition was 37.2% (PRVABC59, Concentration 49.5 uM, Number of replicates 2.0, Standard deviation 0.6564199696429821 %); 58.8% (PRVABC59, Concentration 99.01 uM, Number of replicates 2.0, Standard deviation 0.38644007072414227 %); 79% (PRVABC59, Concentration 198.0 uM, Number of replicates 2.0, Standard deviation 0.034408012774717715 %).
Regarding `COc1cc(Cc2ccc3[nH]ncc3c2)nc(N2CCNCC2)n1`, the inhibition by setting is: (PRVABC59, Concentration 49.5 uM, Number of replicates 2.0, Standard deviation 0.053655972727460886 %) 4.68%; (PRVABC59, Concentration 99.01 uM, Number of replicates 2.0, Standard deviation 0.44117163102560114 %) 11%; (PRVABC59, Concentration 198.0 uM, Number of replicates 2.0, Standard deviation 0.2881536199967374 %) 21.6%.
As for `COc1cc(Cc2ccnc(N3CCNCC3)c2)nc(N2CCNCC2)n1`, the inhibition worked out at 19.2% (PRVABC59, Concentration 49.5 uM, Number of replicates 2.0, Standard deviation 1.782469122426121 %); 30.9% (PRVABC59, Concentration 99.01 uM, Number of replicates 2.0, Standard deviation 1.2150848760245847 %); 44% (PRVABC59, Concentration 198.0 uM, Number of replicates 2.0, Standard deviation 1.1140443816280838 %).
For the compound `COc1cc(Cc2c(-c3ccc(F)cc3)noc2C)nc(N2CCNCC2)n1`, the inhibition worked out at 48.7% (PRVABC59, Concentration 49.5 uM, Number of replicates 2.0, Standard deviation 1.339595433070256 %); 67.2% (PRVABC59, Concentration 99.01 uM, Number of replicates 2.0, Standard deviation 0.7981008155972035 %); 83.1% (PRVABC59, Concentration 198.0 uM, Number of replicates 2.0, Standard deviation 0.25862115465775987 %).
Turning to `CC(C)(C)OC(=O)N[C@H](C(=O)Nc1ccc(CN)cc1)c1ccc(OCc2ccccc2)cc1`, the inhibition reads like this: (PRVABC59, Concentration 49.5 uM, Number of replicates 2.0, Standard deviation 0.6279742186460096 %) 5.64%; (PRVABC59, Concentration 99.01 uM, Number of replicates 2.0, Standard deviation 1.57987158185777 %) 32.3%; (PRVABC59, Concentration 198.0 uM, Number of replicates 2.0, Standard deviation 0.42725710187082055 %) 70.3%.
In the case of `CC(C)(C)OC(=O)N[C@H](C(=O)Nc1cccc(CN)c1)c1ccc(OCc2ccccc2)cc1`, the inhibition is, setting by setting: (PRVABC59, Concentration 49.5 uM, Number of replicates 2.0, Standard deviation 0.15500599357942563 %) 7.17%; (PRVABC59, Concentration 99.01 uM, Number of replicates 2.0, Standard deviation 1.1863939989566727 %) 43.6%; (PRVABC59, Concentration 198.0 uM, Number of replicates 2.0, Standard deviation 0.6438743701278353 %) 80.9%.
For `CC(C)Nc1nc2ccc(C(=O)Nc3nnnn3-c3ccccn3)cc2[nH]1`, the inhibition was found to be 13.5% (PRVABC59, Concentration 50.0 uM, Number of replicates 2.0, Standard deviation 0.2871029833570578 %); 30.1% (PRVABC59, Concentration 100.0 uM, Number of replicates 2.0, Standard deviation 0.2358348824788301 %); 66.8% (PRVABC59, Concentration 200.0 uM, Number of replicates 2.0, Standard deviation 0.2742876440114413 %).
For the compound `CC(C)Nc1nc2ccc(C(=O)Nc3ccc4cn[nH]c4n3)cc2[nH]1`, the inhibition was 7.41% (PRVABC59, Concentration 49.5 uM, Number of replicates 2.0, Standard deviation 0.40894109303235027 %); 13.2% (PRVABC59, Concentration 99.01 uM, Number of replicates 2.0, Standard deviation 0.19020569275657198 %); 25.2% (PRVABC59, Concentration 198.0 uM, Number of replicates 2.0, Standard deviation 0.6447955316488895 %).
In the case of `CCn1ccnc(N2CC[C@@H](C(=O)NC)C2)c1=O`, the inhibition runs as follows: (PRVABC59, Concentration 49.5 uM, Number of replicates 2.0, Standard deviation 1.330415175115007 %) 6.78%; (PRVABC59, Concentration 99.01 uM, Number of replicates 2.0, Standard deviation 0.8792533922931717 %) 13.1%; (PRVABC59, Concentration 198.0 uM, Number of replicates 2.0, Standard deviation 1.1945536288283818 %) 25%.
For `c1ccc2c([C@H]3CCN(CC[C@H]4CCOC4)C3)c[nH]c2c1`, the inhibition is 1.3% (PRVABC59, Concentration 49.5 uM, Number of replicates 2.0, Standard deviation 1.796591735840356 %); 8.43% (PRVABC59, Concentration 99.01 uM, Number of replicates 2.0, Standard deviation 1.8008191859181881 %); 18.7% (PRVABC59, Concentration 198.0 uM, Number of replicates 2.0, Standard deviation 1.4478420270377552 %).
In the case of `CCCC[C@H](N)C(=O)N[C@@H](C(=O)NCc1ccc(C(N)=O)cc1)c1ccc(OCc2ccccc2)cc1`, the inhibition runs as follows: (PRVABC59, Concentration 49.5 uM, Number of replicates 2.0, Standard deviation 2.90329459480482 %) 4.12%; (PRVABC59, Concentration 99.01 uM, Number of replicates 2.0, Standard deviation 3.493094389705784 %) 14.2%; (PRVABC59, Concentration 198.0 uM, Number of replicates 2.0, Standard deviation 4.814160045121922 %) 56.8%.
Compound `CCCC[C@H](N)C(=O)N[C@H](C(=O)NCc1ccc(C(N)=O)cc1)c1ccc(OCc2ccccc2)cc1` displayed an inhibition (PRVABC59, Concentration 49.5 uM, Number of replicates 2.0, Standard deviation 4.202595364768841 %) of 4.08%; an inhibition (PRVABC59, Concentration 99.01 uM, Number of replicates 2.0, Standard deviation 1.455996262112855 %) of 82.9%; an inhibition (PRVABC59, Concentration 198.0 uM, Number of replicates 2.0, Standard deviation 0.15670265711308018 %) of 99.2%.
As for `CC(C)Cn1cccc(C(=O)Nc2ccnc3ccccc23)c1=O`, the inhibition is 20.1% (PRVABC59, Concentration 49.5 uM, Number of replicates 2.0, Standard deviation 2.895437242130631 %); 0.798% (PRVABC59, Concentration 99.01 uM, Number of replicates 2.0, Standard deviation 37.62280174563721 %); 10.2% (PRVABC59, Concentration 198.0 uM, Number of replicates 2.0, Standard deviation 2.6549790189575497 %).
For `CCn1ccnc(N2CC[C@@H](CO)C2)c1=O`, the inhibition stood at 9.83% (PRVABC59, Concentration 49.5 uM, Number of replicates 2.0, Standard deviation 1.691792032316267 %); 17.4% (PRVABC59, Concentration 99.01 uM, Number of replicates 2.0, Standard deviation 1.0699999134098355 %); 29.5% (PRVABC59, Concentration 198.0 uM, Number of replicates 2.0, Standard deviation 1.0674090623381738 %).
Consider `CCn1c(=O)c(N2CC[C@@H](CO)C2)nc2ccccc21`, for which the inhibition was 20.2% (PRVABC59, Concentration 49.5 uM, Number of replicates 2.0, Standard deviation 1.0667198770713235 %); 36.2% (PRVABC59, Concentration 99.01 uM, Number of replicates 2.0, Standard deviation 2.3733193853793706 %); 55.9% (PRVABC59, Concentration 198.0 uM, Number of replicates 2.0, Standard deviation 1.8335969585925045 %).
With `O=c1c(N2CC[C@H](CO)C2)nccn1C1CC1`, the inhibition is, setting by setting: (PRVABC59, Concentration 49.5 uM, Number of replicates 2.0, Standard deviation 2.4909219053667124 %) 11.8%; (PRVABC59, Concentration 99.01 uM, Number of replicates 2.0, Standard deviation 2.8453613913030793 %) 19.9%; (PRVABC59, Concentration 198.0 uM, Number of replicates 2.0, Standard deviation 1.2782808722061834 %) 35.4%.
Turning to `N[C@H]1CCN(c2cccc(CNC(=O)c3ccc4[nH]c(=O)[nH]c4c3F)n2)C1`, the inhibition was 0.083% (PRVABC59, Concentration 49.5 uM, Number of replicates 2.0, Standard deviation 1.7942103071905888 %); 1.95% (PRVABC59, Concentration 99.01 uM, Number of replicates 2.0, Standard deviation 0.9354948212956848 %); 51.2% (PRVABC59, Concentration 198.0 uM, Number of replicates 2.0, Standard deviation 18.65130084254076 %).
Under setting [1], `N#CC1(c2ccccc2)CCN(C(=O)C2CCN(c3ccc(C=O)cc3)CC2)CC1` showed an inhibition of 12.6%.
Still for that read-out and setting: the same measure for `O=Cc1ccc(N2CCC(C(=O)N3CCN(c4cccc(O)c4)CC3)CC2)cc1`: 36.7%; for `NC(=O)C1(N2CCCCC2)CCN(C(=O)C2CCN(c3ccc(C=O)cc3)CC2)CC1`: 55.7%.
Take `c1ccc2c([C@H]3CCN(C[C@H]4CCCOC4)C3)c[nH]c2c1`: the inhibition (PRVABC59, Concentration 49.5 uM, Number of replicates 2.0, Standard deviation 0.2718923543168702 %) amounted to 3%; the inhibition (PRVABC59, Concentration 99.01 uM, Number of replicates 2.0, Standard deviation 1.3138002130824364 %) stood at 7.93%; the inhibition (PRVABC59, Concentration 198.0 uM, Number of replicates 2.0, Standard deviation 0.8779424567170888 %) amounted to 17.5%.
With `CCn1ccnc(N2CC[C@H](c3c[nH]c4ccccc34)C2)c1=O`, the inhibition (PRVABC59, Concentration 49.5 uM, Number of replicates 2.0, Standard deviation 0.8076182483405395 %) stood at 8.04%; the inhibition (PRVABC59, Concentration 99.01 uM, Number of replicates 2.0, Standard deviation 0.7356695318349864 %) stood at 17.6%; the inhibition (PRVABC59, Concentration 198.0 uM, Number of replicates 2.0, Standard deviation 0.07734519898888803 %) came to 32.1%.
In the case of `c1ccc2c(CN3CCCCC3)c[nH]c2c1`, the inhibition by setting is: (PRVABC59, Concentration 49.5 uM, Number of replicates 2.0, Standard deviation 0.27567478108963184 %) 10.6%; (PRVABC59, Concentration 99.01 uM, Number of replicates 2.0, Standard deviation 0.4102311237715717 %) 22.8%; (PRVABC59, Concentration 198.0 uM, Number of replicates 2.0, Standard deviation 0.3445953308233743 %) 38%.
As to `OC1CCN(Cc2c[nH]c3ccccc23)CC1`, the inhibition came to 5.44% (PRVABC59, Concentration 49.5 uM, Number of replicates 2.0, Standard deviation 2.7698787458435845 %); 11.6% (PRVABC59, Concentration 99.01 uM, Number of replicates 2.0, Standard deviation 2.6829105784026894 %); 21.9% (PRVABC59, Concentration 198.0 uM, Number of replicates 2.0, Standard deviation 2.633683059341965 %).
As to `O=C(O)c1ccc(C2CCN(Cc3c[nH]c4ccccc34)CC2)cc1`, the inhibition reads like this: (PRVABC59, Concentration 49.5 uM, Number of replicates 2.0, Standard deviation 0.6949576992221913 %) 10.8%; (PRVABC59, Concentration 99.01 uM, Number of replicates 2.0, Standard deviation 0.3163616627681085 %) 22.8%; (PRVABC59, Concentration 198.0 uM, Number of replicates 2.0, Standard deviation 0.22041520507002849 %) 37.7%.
On to `NS(=O)(=O)c1ccc(C2CCN(Cc3c[nH]c4ccccc34)CC2)cc1`, for which the inhibition reads like this: (PRVABC59, Concentration 49.5 uM, Number of replicates 2.0, Standard deviation 0.10609946491696037 %) 65%; (PRVABC59, Concentration 99.01 uM, Number of replicates 2.0, Standard deviation 0.029644407368622425 %) 80.2%; (PRVABC59, Concentration 198.0 uM, Number of replicates 2.0, Standard deviation 0.031203503588737417 %) 89.2%.

For the origin of these results see ChEMBL document CHEMBL5606458, “ASAP - ZIKV NS2B-NS3 protease fluorescence single point” (2024).
